Molecules are shown by their SMILES. About 1,300 (0.36%) of roughly 360,000 compounds were called active. The entries come from a sample that favours actives as a whole. Values without a mark were called inactive. No stated cut-off is given here; in the data, active means inhibition above about 35% (passing the limit was not always enough); inactive means the rest.

For the test, the target named is Polyadenylate-binding protein 1 (Homo sapiens) (UniProt P11940). The test is described as follows: PAM2 peptide displacement from PABP1 MLLE – biochemical, fluorescence polarization, FITC-PAM2, GST-MLLE, primary screen (AID 588489).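 Further: plate controls were DMSO wells with GST-MLLE for no effect and wells lacking GST-MLLE protein for full effect.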 As to conditions: at 20 µM, hits give high values. For orientation: In fluorescence polarisation assays a small probe gives low polarisation when free and higher when bound to something large.
Chain of Polyadenylate-binding protein 1 (Homo sapiens) (P11940 whole entry, looked up): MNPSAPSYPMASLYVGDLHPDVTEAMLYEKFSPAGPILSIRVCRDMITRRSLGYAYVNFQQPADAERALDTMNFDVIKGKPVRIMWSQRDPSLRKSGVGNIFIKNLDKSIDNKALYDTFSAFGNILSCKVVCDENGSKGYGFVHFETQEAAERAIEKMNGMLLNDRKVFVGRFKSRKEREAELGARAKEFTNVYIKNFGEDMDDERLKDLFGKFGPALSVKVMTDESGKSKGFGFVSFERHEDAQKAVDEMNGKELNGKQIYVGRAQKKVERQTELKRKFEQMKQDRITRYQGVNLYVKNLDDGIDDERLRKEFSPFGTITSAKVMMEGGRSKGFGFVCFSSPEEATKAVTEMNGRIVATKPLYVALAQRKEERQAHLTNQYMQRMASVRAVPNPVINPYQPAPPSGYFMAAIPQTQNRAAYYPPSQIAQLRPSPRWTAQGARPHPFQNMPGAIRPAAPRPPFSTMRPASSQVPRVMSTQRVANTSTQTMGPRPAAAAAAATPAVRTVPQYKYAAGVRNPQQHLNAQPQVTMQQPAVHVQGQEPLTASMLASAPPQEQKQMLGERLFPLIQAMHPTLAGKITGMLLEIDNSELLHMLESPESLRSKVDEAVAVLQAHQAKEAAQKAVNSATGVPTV
As usually defined, the inhibition is the change of the read-out against control, counted positive when it falls. On to `O=C1c2ccccc2C2=Nc3ccccc3SC(c3ccccc3F)C12` (centres undefined), for which the inhibition is -2.44%.
In the case of `CCN(CC)C(=O)COc1coc(CN2CCN(Cc3ccccc3)CC2)cc1=O`, the inhibition was 9.67%.
In the case of `O=C(CC1CCCCC1)NCc1ccco1`, the inhibition is 2.87%.
As to `OC(c1ccc(Cl)cc1)C(CN1CCOCC1)c1ccccc1` (centres undefined), the inhibition is -5.53%.
For `CC1CCN(C(=S)NC(=O)c2ccccc2Br)CC1`, the inhibition is 15%.
Under `COc1ccc(Nc2cc(Cl)ccc2C(=O)O)cn1` stands 41.8% (active).
Take `CCOc1ccc(Cn2c(SCCCCC#N)nc3c2c(=O)n(C)c(=O)n3C)cc1OCC`: the inhibition was 44% (active).
As for `CCOC(=O)c1c(NC(=O)C(C)Sc2c[nH]c3ccccc23)sc2c1CCC2` (centres undefined), the figure is 2.56%.
Under `O=S(=O)([N-]c1nc2ccccc2nc1-[n+]1ccc(Cc2ccccc2)cc1)c1ccc(Br)s1` stands 43.3% (active).
Take `O=C(CC12CC3CC(CC(C3)C1)C2)Nc1ccc2c(c1)COC2=O`: the inhibition was 10.3%.
`O=S(=O)(c1ccc(F)cc1)N1CC=C(c2ccccc2)CC1`: the inhibition was -8.32%.
On to `COc1cc(NC(=O)Nc2ccc(C)cc2)cc([N+](=O)[O-])c1`, for which the inhibition was -3.48%.
Consider `COc1ccccc1-c1cc2nc(NCc3cccc(Cl)c3)ccn2n1`, for which the inhibition was 10.3%.
With `O=S(=O)(NCc1ccccn1)c1ccc(Br)s1`, the inhibition is -6.68%.
Under `CCc1c(Nc2ccccc2C)nc(N)[nH]c1=O` stands -2.64%.
On to `CCOC(=O)CNC(=O)CSc1nc2cccnc2n1CC`, for which the inhibition was 0.93%.
On to `O=C(CSC(=S)N1CCCCC1)c1c(F)cccc1F`, for which the inhibition is -3.59%.
On to `C=CCn1c(SCC(=O)NCc2ccccc2)nnc1-c1cc(Br)ccc1O`, for which the inhibition is -75.9%.
As for `CCOC(=O)CSc1nc(C)c(Oc2ccc(Cl)cc2Cl)c(=O)[nH]1`, the figure is -8.63%; as for `Cc1cc(NC(=O)c2cc3ccccc3o2)no1`, 16%.
Regarding `CC(C)N(C(=O)Cn1cc(SCC(=O)N2CCCC2)c2ccccc21)C(C)C`, the inhibition is -0.1%.
In the case of `O=C1CSC(c2cccc(F)c2)N1c1ccc(O)cc1` (centres undefined), the inhibition is 1.39%.
On to `CCOC(=O)c1c(NC(=O)C2CCN(S(=O)(=O)c3ccc(Cl)cc3)CC2)sc2c1CCCC2`, for which the inhibition is 1.94%.
Turning to `O=C(O)c1cscn1`, the inhibition is -3.08%.
With `NC(CSC12CC3CC(CC(C3)C1)C2)C(=O)O` (centres undefined), the inhibition was 11.7%.
For `Cc1ccnc(SC2CC(=O)N(c3ccccc3)C2=O)n1` (centres undefined), the inhibition was 38.2% (active).
Regarding `Cc1[nH]c(N)nc(=S)c1CCCNc1ccccc1`, the inhibition was 40.1% (active).
For the compound `O=C1NCCn2nc3ccccc3c21`, the inhibition is 0.33%.
For the compound `O=C(Nc1cc(S(=O)(=O)Nc2ccc(Cl)cc2)ccc1O)c1ccc(F)cc1F`, the inhibition was -7.73%.
On to `COc1ccc(/C=N/Nc2ncnc3sc4c(c23)CCCC4)cc1O`, for which the inhibition was -12.9%.
With `Cc1cc(C)c2c(-n3cccc3)c(C(=O)NNS(=O)(=O)c3ccc(F)cc3)sc2n1`, the inhibition is -3.3%.
With `COc1ccccc1-c1cc(NC(C)=O)c2ncc(-c3ccc(F)cc3)n2c1`, the inhibition was -10.4%.
For the compound `CS(=O)(=O)N(CC(=O)N/N=C/c1ccccn1)c1ccc(Oc2ccccc2)cc1`, the inhibition is 1.62%.
As to `COc1ccc(C(=O)N2CCN(c3ccc(C(C)=O)cc3F)CC2)cc1S(=O)(=O)NC1CC1`, the inhibition is 0.55%.
For the compound `COc1ccc(N/N=C2/CCCCC2=O)cc1`, the inhibition is 44.5% (active).
On to `COc1ccc(NC(=O)c2c(C)oc3c2CCCC3)cc1`, for which the inhibition is 6.57%.
Regarding `CC(C)CNC(=O)C1(C)CCCN1C(=O)CSc1ccccc1` (centres undefined), the inhibition was 10.8%.
For the compound `Cc1ccc(C)c(S(=O)(=O)N2CCCOC2CNC(=O)C(=O)NC2CCCCC2)c1` (centres undefined), the inhibition is -1.96%.
As to `Cc1cc(=O)n(C)c(=O)n1CCCNc1ccccc1`, the inhibition was -0.23%.
In the case of `CN(C(=O)CN1C(=O)S/C(=C\c2ccccc2F)C1=O)C1CCS(=O)(=O)C1` (centres undefined), the inhibition was 34%.
Turning to `COc1cccc(C2SCC(=O)N2c2cccc(C)c2)c1OC` (centres undefined), the inhibition is 20.4%.
Turning to `O=C(CCC(=O)OCc1cccc(C(=O)Oc2ccccc2)c1)Nc1cccc2ccccc12`, the inhibition was 9.55%.
Under `Cc1cccc(NC(=O)CSc2nnc(NC(=O)CN3CCOCC3)s2)c1` stands -8.76%; under `O=c1[nH]c(=O)c2nc3ccccc3nc2[nH]1`, 53.2% (active).
On to `COc1ccc(Nc2ccc([N+](=O)[O-])cn2)cn1`, for which the inhibition is 48.7% (active).
Regarding `Cc1cc(C(F)F)n2nc(C(=O)Nc3ccc(S(=O)(=O)NC45CC6CC(CC(C6)C4)C5)cc3)nc2n1`, the inhibition is 0.98%.
Under `O=C(N/N=C\c1cc(Br)c(Br)o1)C1COc2ccccc2O1` (centres undefined) stands -16.5%; under `C=CCc1cccc2cc(C(=O)NC3CCCC3)c(=O)oc12`, 6.38%.
Under `O=C1CCC(=O)N(c2ccccc2)N1` stands 3.9%; under `Cc1cccc(NC(=O)CSC(N)=O)c1C`, 38.8% (active); under `Cc1ccc(S(=O)(=O)NNC(=O)Nc2cccc3ccccc23)cc1`, 3.51%.
Turning to `CCc1noc(C)c1C(=O)N1CCCC(N2CCN(c3ccc(F)cc3)CC2)C1` (centres undefined), the inhibition is -6.88%.
For the compound `Fc1ccccc1CNC(=S)Nc1ccc(Cl)cc1`, the inhibition was -18.2%.
Regarding `C=C1c2cccc(OC)c2O[C@H](C(=O)OCC)[C@@H]1CCCCCC`, the inhibition was -73.6%.
For `COc1ccc(NS(=O)(=O)c2ccc(C)c(C(=O)NNC(=O)c3csc(N4CCOCC4)n3)c2)cc1`, the inhibition is -13.1%.
As for `COc1cccc(NC(=O)CN(C)C(=O)Cc2ccc(Cl)cc2Cl)c1`, the figure is -1.03%.
As for `CCc1ccc2c(c1)NC(=O)C2(C)Cc1ccc(OC(F)(F)F)cc1` (centres undefined), the figure is 8.45%; as for `C=CC1=C(C(=O)O)N2C(=O)[C@@H](NC(=O)/C(=N\OCC(=O)O)c3csc(N)n3)[C@H]2SC1`, 41% (active).
Turning to `CCN1C(=O)[C@H]2[C@@H](c3ccc(C)cc3)N3C(=O)N(c4cccc(Br)c4)C(=O)[C@@]3(CC)[C@H]2C1=O`, the inhibition was 11.2%.
With `CC(CC(=O)N1CCN(S(=O)(=O)c2ccccc2)CC1)n1cncn1` (centres undefined), the inhibition was 21.2%.
Take `O=C(CN1C(=O)c2ccc([N+](=O)[O-])cc2C1=O)Nc1nnc(C2CC2)s1`: the inhibition is -18.6%.
Consider `COc1ccc(C(C)(C)C)cc1NC(=O)CN(C)C1=NS(=O)(=O)c2ccccc21`, for which the inhibition was -40.4%.
Under `Cc1ccc(C2=NN(C)c3nc4ccccc4n3C2)cc1` stands -3.04%; under `CC(C)=CCN1CCN(Cc2cc3ccccc3[nH]2)CC1CCO` (centres undefined), -5.44%.
Turning to `O=C(CN1C(=O)COc2ccc(Cl)cc21)N1CCOCC1`, the inhibition is 8.9%.
In the case of `O=C(NCCC(=O)N1O[C@@H]2C=C[C@H]1C2)OCC1c2ccccc2-c2ccccc21`, the inhibition is -4.15%.
Turning to `COCCn1c(N)c(NCc2ccccc2)c(=O)[nH]c1=O`, the inhibition was 44.1% (active).
For `CC(=O)Nc1ccc(SCC(=O)Nc2ccccc2Oc2ccccc2)cc1`, the inhibition is 38.1% (active).
In the case of `O=C(COC(=O)/C=C/c1nc2ccccc2s1)Nc1ccccc1Oc1ccccc1`, the inhibition is -5.84%.
On to `COc1cccc(NC(=O)CN(C)C(=O)CSC(=S)N2CCCC2)c1`, for which the inhibition was 40.8% (active).
For `CC(=O)NC(CC(=O)Nc1cccc(S(=O)(=O)N2CCCC2)c1)c1ccccc1` (centres undefined), the inhibition is -16.4%.
Under `CC1(C)C2CC=C(/C=N/NC(=O)c3ccc(Cl)cc3)C1C2` (centres undefined) stands 10.7%.
As for `COc1cccc(Nc2ncccc2C(=O)O)c1`, the figure is 8.54%.
In the case of `Cc1cccc(-n2nc3c(c2NC(=O)c2cc4ccccc4o2)CS(=O)(=O)C3)c1`, the inhibition was 2.88%.
As to `NS(=O)(=O)c1ccc(NC(=S)Nc2ccc(Br)c(Cl)c2)cc1`, the inhibition is 33.2%.
As for `CN(C(=O)CCN1C(=O)/C(=C/c2ccccc2F)SC1=S)C1CCS(=O)(=O)C1` (centres undefined), the inhibition is 47.2% (active).
Under `CC(=O)Nc1ccc(N2C(=O)CC(Sc3nccc(C)n3)C2=O)cc1` (centres undefined) stands 20.5%; under `CC(=O)Nc1cc(-c2ccccc2F)cn2c(-c3cccc(C(F)(F)F)c3)cnc12`, -12.1%.
Take `CCOC(=O)c1c(C)[nH]c(C2=NNC(=NC(C)COC)SC2)c1C` (centres undefined): the inhibition is -90.6%.
Under `COC(=O)N/N=C/c1ccc(-c2ccc(Cl)c(Cl)c2)o1` stands 15.1%.
As for `COCCNC(=O)Nc1ccc2nc(-c3ccco3)c(-c3ccco3)nc2c1`, the figure is 72.8% (active).
Take `CCc1nc2cccnc2n1-c1ccc(C(=O)O)cc1`: the inhibition is 58.3% (active).
On to `O=C(CSc1nnnn1-c1ccccc1)NCc1ccco1`, for which the inhibition was -13.1%.
Consider `Cc1csc(NC(=S)Nc2cccc(Cl)c2)n1`, for which the inhibition was 35.5% (active).
As for `CCOC(=O)C1CCCCN1Cc1ccc(OC)c(OC)c1OC` (centres undefined), the inhibition is 0.49%.
Under `COC(=O)c1ccc(CNC(=O)c2ccc(S(=O)(=O)N3CCCCCC3)cc2)cc1` stands -6.55%.
With `NC(=S)c1ccc(C(N)=S)o1`, the inhibition was 37.7% (active).
As to `CC(=O)Nc1cc(-c2ccc(N3CCN(C)CC3)cc2)cn2c(-c3ccc(F)cc3)cnc12`, the inhibition is -30.8%.
Consider `CSCCC(NC(=O)C1CCC(C)CC1)C(=O)NCc1ccco1` (centres undefined), for which the inhibition was -8.36%.
As to `CCC(=O)N1CCC(C)(C(=O)Nc2cc(OC)c(OC)c(OC)c2)C1` (centres undefined), the inhibition is 4.71%.
Consider `CCOC(=O)CN1C(=O)C(O)(CC(=O)c2ccccn2)c2ccccc21` (centres undefined), for which the inhibition was 11.1%.
Regarding `CC1(C(=O)Nc2cccc3cccnc23)CCN1C(=O)CCC1CCCC1` (centres undefined), the inhibition was -9.79%.
Regarding `Nc1nc(C23CC4CC(CC(C4)C2)C3)cs1`, the inhibition was -0.54%.
Under `O=C(O)C1CCCN1c1nc(Cl)ccc1[N+](=O)[O-]` (centres undefined) stands 51.9% (active).

(Values after PubChem BioAssay AID588489 (Sanford-Burnham Center for Chemical Genomics, 2011).)
